According to PubChem BioAssay (NCATS):
Inconclusive results are not listed. Where a call stands in place of a potency, no number is given. Calls of active or inactive are those of the source. Unless noted, calls come from the whole dose curve; as a rule, active = well fitted curve in the direction sought with a large enough effect; inconclusive = small, poorly fitted or top-dose-only effect, or another doubt; inactive = no such curve, though single readings can be large; an effect the other way counts as inactive or inconclusive.

Assays:
[1] = MultiTox-Fluor Cytotoxicity Assay - LYMP1-001 - Dead Cells (AID 946); note: potency is the fitted concentration of half-maximal effect
Procedure, shortened: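 LYMP1-001 lymphoblastoid cells (2500/well) treated 16 h at 37 C. Dead-cell protease cleavage of bis-AAF-R110 read at Ex/Em 485/520. Normalized to DMSO and 15 uM tetraoctylammonium bromide; AC50 from Hill fits.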

[2] = MultiTox-Fluor Cytotoxicity Assay - LYMP1-001 - Live Cells (AID 947)
[3] = Cell Viability - LYMP1-002 - Assay at 16 hr (AID 948)
Procedure, shortened: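 LYMP1-002 human lymphoblastoid cells, 2500/well; 5 hr 37 C; cpd 16 hr 37 C; CellTiter-Glo 30 min RT; luminescence (ATP). Concentration-response, Hill-fit AC50. Pos ctrl tetraoctylammonium bromide.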

[4] = MultiTox-Fluor Cytotoxicity Assay - LYMP1-002 - Live Cells (AID 955); note: potency is the fitted concentration of half-maximal effect
Procedure, shortened: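 Human lymphoblastoid LYMP1-002 cells, 2500/well in complete medium, rested 5 hr at 37 C, then exposed to compounds for 16 hr at 37 C. Live-cell protease cleavage of GF-AFC read by fluorescence (Ex/Em 405/510) after 60 min at room temperature; AC50 from Hill fits.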

[5] = MultiTox-Fluor Cytotoxicity Assay - LYMP1-002 - Dead Cells (AID 960); note: nearly all actives have a fitted effect of over 60% in size; note: potency is the fitted concentration of half-maximal effect
Procedure, shortened: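 Human lymphoblastoid cells (LYMP1-002), 2500/well in complete medium, were exposed to compounds for 16 hr at 37 C. Dead-cell protease activity was read as bis-AAF-R110 fluorescence (Ex/Em 485/520), normalized to DMSO and 15 uM tetraoctylammonium bromide; AC50 from Hill fits.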

[6] = MultiTox-Fluor Cytotoxicity Assay - LYMP1-003 - Dead Cells (AID 961); note: nearly all actives have a fitted effect of over 70% in size; note: potency is the fitted concentration of half-maximal effect
Procedure, shortened: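 LYMP1-003 human lymphoblastoid cells (2500/well) exposed to compound 16 h at 37 C in complete medium; dead-cell protease read with bis-AAF-R110 fluorescence (Ex/Em 485/520) after 60 min at room temperature. Normalized to DMSO and 15 uM tetraoctylammonium bromide; AC50 from Hill fit.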

[7] = MultiTox-Fluor Cytotoxicity Assay - LYMP1-003 - Live Cells (AID 962); note: potency is the fitted concentration of half-maximal effect
Procedure, shortened: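 LYMP1-003 human lymphoblastoid cells (2500/well) in complete medium were preincubated 5 hr at 37 C, then exposed to compounds for 16 hr at 37 C. Live-cell protease cleavage of GF-AFC read by fluorescence (Ex/Em 405/510); AC50 from Hill fits.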

[8] = molecular target: Pyruvate kinase PKM (Homo sapiens) (UniProt P14618); assay: qHTS Assay for Activators of Human Muscle Pyruvate Kinase (AID 954; active = well fitted curve in the direction sought with a large enough effect, not every such curve was filed as active)
Procedure, shortened: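 Purified human PKM2 (0.1 nM) with 0.5 mM PEP (Km) and 0.1 mM ADP in 50 mM imidazole pH 7.2, KCl, MgCl2, 1 h at room temperature; ATP formed read by coupled luciferase luminescence. Normalized to no-enzyme/110 uM thiadiazolimine inhibition; 0.3 nM enzyme column for activation.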

[9] = molecular target: Alpha-galactosidase (Coffea arabica) (UniProt Q42656); assay: Counterscreen for Glucocerebrosidase Inhibitors: qHTS Assay for Coffee Bean alpha-Galactosidase at pH 4.5 (AID 957); note: series mostly up to about 77 µM
Procedure, shortened: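 Green coffee bean enzyme (2 nM final) was incubated with compounds (0.7 nM to 77 uM) and 4-methylumbelliferyl alpha-D-galactopyranoside (80 uM final) in 50 mM citric acid, 0.005% Tween-20, pH 4.5, 20 min at room temperature; AC50 from Hill fits.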

Alpha-galactosidase (Coffea arabica), sequence (Q42656 whole entry, looked up): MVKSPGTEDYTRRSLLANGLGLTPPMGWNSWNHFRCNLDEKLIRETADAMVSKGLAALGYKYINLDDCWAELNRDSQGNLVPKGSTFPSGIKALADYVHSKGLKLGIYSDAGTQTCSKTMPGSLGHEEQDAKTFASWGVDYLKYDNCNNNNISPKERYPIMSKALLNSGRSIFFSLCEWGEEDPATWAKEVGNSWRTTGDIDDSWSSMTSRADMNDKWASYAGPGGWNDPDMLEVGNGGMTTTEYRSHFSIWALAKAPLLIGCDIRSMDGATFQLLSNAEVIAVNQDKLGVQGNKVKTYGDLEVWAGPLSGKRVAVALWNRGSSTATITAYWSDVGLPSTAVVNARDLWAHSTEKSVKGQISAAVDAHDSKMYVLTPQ
Pyruvate kinase PKM (Homo sapiens), sequence (P14618 whole entry, looked up): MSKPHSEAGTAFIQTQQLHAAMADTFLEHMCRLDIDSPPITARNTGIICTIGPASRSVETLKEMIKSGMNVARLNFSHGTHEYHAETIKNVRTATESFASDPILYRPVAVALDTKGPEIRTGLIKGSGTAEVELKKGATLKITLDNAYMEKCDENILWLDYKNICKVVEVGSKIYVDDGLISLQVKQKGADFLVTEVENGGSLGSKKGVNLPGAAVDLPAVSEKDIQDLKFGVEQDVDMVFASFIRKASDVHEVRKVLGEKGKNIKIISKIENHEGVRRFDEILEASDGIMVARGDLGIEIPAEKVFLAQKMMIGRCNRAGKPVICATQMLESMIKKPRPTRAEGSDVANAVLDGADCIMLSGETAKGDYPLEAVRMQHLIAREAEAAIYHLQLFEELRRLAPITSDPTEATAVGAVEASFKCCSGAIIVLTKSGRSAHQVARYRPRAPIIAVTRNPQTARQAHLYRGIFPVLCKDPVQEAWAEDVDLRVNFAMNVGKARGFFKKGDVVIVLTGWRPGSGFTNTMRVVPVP

Oc1ccccc1-c1ccccc1
Potency [1]: inactive
outcome [2]: inactive
outcome [3]: inactive
Potency [4]: inactive
Potency [5]: inactive
Potency [6]: inactive
Potency [7]: inactive

Oc1ccc(Cl)cc1Cc1ccccc1
Potency [1]: inactive
outcome [2]: inactive
outcome [3]: inactive
Potency [4]: inactive
Potency [5]: inactive
Potency [6]: inactive
Potency [7]: inactive

NCC(O)c1ccc(O)cc1 (stereo not drawn)
Potency [1]: inactive
outcome [2]: inactive
outcome [3]: inactive
Potency [4]: inactive
Potency [5]: inactive
Potency [6]: inactive
Potency [7]: inactive

N[C@@H]1C[C@H]1c1ccccc1
outcome [8]: inactive
outcome [9]: inactive

CNCC(O)c1ccc(O)cc1 (stereo not drawn)
Potency [1]: inactive
outcome [2]: inactive
outcome [3]: inactive
outcome [8]: inactive
Potency [4]: inactive
outcome [9]: inactive
Potency [6]: inactive
Potency [7]: inactive

CC(=O)Oc1ccccc1C(=O)Nc1ncc([N+](=O)[O-])s1
Potency [1]: 39.8 µM (active)
Potency [4]: 25.1 µM (active)
Potency [5]: 25.1 µM (active)
Potency [6]: 39.8 µM (active)
Potency [7]: 39.8 µM (active)

N[C@@H](Cc1ccc(N(CCCl)CCCl)cc1)C(=O)O
outcome [2]: inactive
outcome [3]: inactive
Potency [4]: inactive
Potency [5]: inactive
Potency [6]: inactive
Potency [7]: inactive

Cc1ccc(S(=O)(=O)N[C@@H](CCCCN)C(=O)CCl)cc1
outcome [8]: inactive
outcome [9]: inactive

COc1ccccc1N1CCNCC1
outcome [8]: inactive
outcome [9]: inactive

Cc1cccc(C)c1NC1=NCCCS1
outcome [8]: inactive
outcome [9]: inactive

Clc1ccc(COC(Cn2ccnc2)c2ccc(Cl)cc2Cl)cc1 (stereo not drawn)
outcome [3]: inactive
Potency [4]: inactive
Potency [6]: 63.1 µM (active)
Potency [7]: inactive

Nc1ccncc1
outcome [8]: inactive
outcome [9]: inactive

CCCN1CCC[C@@H]2Cc3[nH]ncc3C[C@H]21
outcome [8]: inactive
outcome [9]: inactive

NCC1(CC(=O)O)CCCCC1
outcome [8]: inactive
outcome [9]: inactive
